The record followed here is PubChem BioAssay AID624377 (The Scripps Research Institute Molecular Screening Center, 2012).

About 680 (0.19%) of roughly 360,000 compounds were called active. Cut-off read from the data, not from the text of the source: active = inhibition above about 25%; inactive = the rest. The entries come from a sample that favours actives as a whole.

The target of the test is Arf-GAP with SH3 domain, ANK repeat and PH domain-containing protein 1 (Homo sapiens) (UniProt Q9ULH1). In words: blockers of ASAP1-stimulated ARF1 GTP hydrolysis – biochemical, fluorescence polarization, primary screen (AID 624377).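 Note: 0% = vehicle with enzyme and substrate and 100% = no enzyme.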 The conditions noted are these: GDP FP detection, at 16.5 µM, hits give high values. For orientation: Polarisation of emitted light reports the rotation of a fluorescent probe.
Sequence of Arf-GAP with SH3 domain, ANK repeat and PH domain-containing protein 1 (Homo sapiens) (Q9ULH1 325-724 limits assumed): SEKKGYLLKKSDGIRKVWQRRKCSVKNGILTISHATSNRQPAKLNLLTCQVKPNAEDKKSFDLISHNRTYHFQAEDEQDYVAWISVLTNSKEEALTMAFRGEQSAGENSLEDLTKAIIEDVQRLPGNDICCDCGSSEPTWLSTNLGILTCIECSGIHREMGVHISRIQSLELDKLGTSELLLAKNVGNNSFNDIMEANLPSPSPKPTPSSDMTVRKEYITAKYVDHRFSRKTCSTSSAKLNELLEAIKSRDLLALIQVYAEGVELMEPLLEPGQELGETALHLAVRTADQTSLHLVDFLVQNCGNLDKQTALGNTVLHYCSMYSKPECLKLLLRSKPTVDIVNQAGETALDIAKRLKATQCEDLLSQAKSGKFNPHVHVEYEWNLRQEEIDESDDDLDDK
With `COc1cccc(CNC(=O)[C@H]2CCCN2C(=O)[C@H]2CCCN2C(=O)C2CCCCC2)c1`, the inhibition was -4.66% (inactive). To `Nc1nc2c(ncn2[C@@H]2O[C@H](C(=O)N[C@H](Cc3ccccc3)C(=O)NCC3CCCCC3)[C@@H](O)[C@H]2O)c(=O)[nH]1` belongs 5.87% (inactive).

For the compound `CN(C)C(=O)c1ccc(NC(=O)c2ccccc2-c2ccccc2)cc1`, the inhibition was 6.53% (inactive). For the compound `COC(=O)c1cc2c(c3c4cc(F)ccc4n(S(=O)(=O)c4ccccc4)c13)C(=O)N(Cc1ccccc1OC)C2`, the inhibition was -0.6% (inactive). Under `COc1ccc(-n2nnnc2SCC(=O)c2ccc(OC)c(OC)c2)cc1` stands 27.3% (active); under `COCCNc1nc(Nc2ccccc2Cl)c2sc(-c3ccccc3)cc2n1`, 13.4% (inactive). Under `O=S(=O)(NCc1ccccc1)c1ccc(S(=O)(=O)N2CCCC2)cc1` stands 16.8% (inactive); under `c1ccc(-c2cc(-c3nnc4sc(-c5ccccn5)nn34)[nH]n2)cc1`, 28.1% (active). To `CC(C)[C@@H](C)/C=C/[C@@H](C)[C@H]1CC[C@@H]2[C@]1(C)CCC1[C@]23C=C[C@]2(C[C@@H](O)CC[C@]12C)N(c1ccc([N+](=O)[O-])cn1)O3` (stereo not given in full) belongs 7.77% (inactive); to `C#CCNc1ccc(C(=O)OCC)cc1`, -6.34% (inactive).

With `N#Cc1ccc(OCCCN2CCC(C(O)(c3ccccc3)c3ccccc3)CC2)c(F)c1`, the inhibition is 12.3% (inactive). To `OC(CCl)CCl` belongs 12.1% (inactive). Consider `CCOC(=O)Cn1c2c(n(-c3ccc(F)cc3)c1=O)C=C(c1ccccc1)[C@@H](C)C(C(=O)N(C)C1CCCCC1)=C2`, for which the inhibition was -1.25% (inactive). To `CCn1c2ccccc2c2cc(NC(=O)COC(=O)c3cc(S(=O)(=O)N4CCCCC4)ccc3Cl)ccc21` belongs 0.3% (inactive). Under `C=CCN1C(=O)N(Cc2ccccc2)c2ccccc2S1(=O)=O` stands 10.9% (inactive); under `COc1ccc(S(=O)(=O)Nc2ccc3c(c2)C(=O)N([C@H](C)CO)C[C@H](C)[C@@H](CN(C)C)OCCCC[C@H](C)O3)cc1`, -2.07% (inactive); under `C[C@H]1[C@H](c2ccccc2)Oc2cc(Br)ccc2S(=O)(=O)N1Cc1cccc(F)c1`, -15.2% (inactive). To `O=C1[C@@H](c2ccccc2)[C@@H](c2ccccc2)N1c1ccccc1` belongs -13% (inactive); to `CN(C)C(=O)N1CCN(C(=O)[C@@H](Cc2ccccc2)NC(=O)[C@H]2O[C@@H](n3ccc(N)nc3=O)[C@H](O)[C@@H]2O)CC1`, -4.92% (inactive).

As to `O=C(C(=O)N1CCC(CNC(=O)c2cccnc2Cl)CC1)c1cccs1`, the inhibition is 0.64% (inactive). Under `COC(=O)[C@]1(Cc2ccccc2)NC=C(C(=O)c2ccccc2)[C@@H]1c1cccc(OC)c1` stands -16.7% (inactive); under `CC(=O)Nc1cc(-c2ccc(N3CCN(C)CC3)cc2)cn2c(-c3cccc(C(=O)N(C)C)c3)cnc12`, 40.6% (active); under `COC(=O)c1cc2c(c3c4ccccc4n(S(=O)(=O)c4cccc(C)c4)c13)C(=O)N(Cc1ccccc1)C2`, -7.05% (inactive). Under `O=C(N/N=C/c1cccc([N+](=O)[O-])c1)C1CC(=O)N(c2ccc(Br)cc2)C1` (stereo not given) stands -8.22% (inactive); under `O=C(NN=Cc1ccco1)C(=O)Nc1ccc(Cl)c([N+](=O)[O-])c1`, 3.05% (inactive); under `N#Cc1cc([N+](=O)[O-])ccc1Oc1cccc(/C=N/NC(=O)c2ccc(Cl)cc2)c1`, 25.2% (active). Under `Cc1ccccc1C(=O)N[C@H](C(=O)N1CCC[C@H]1C(=O)NCc1ccccc1)C(C)C` stands -8.79% (inactive); under `C=CCN=C1NC(c2ccccc2)C(C(=O)OC)=C(C)N1Cc1ccc(C(F)(F)F)cc1` (stereo not given), 9.79% (inactive); under `COC(=O)[C@]12C[C@H](CC(=O)NCc3cccc(C(F)(F)F)c3)C(=O)N(Cc3ccc4c(c3)OCO4)C1=C[C@H](COCc1ccccc1)O[C@@H]2C`, 2.38% (inactive).

Consider `Cc1cc(Br)cn2c(Cc3ccccc3C(F)(F)F)c(-c3ccc(C#N)cc3)nc12`, for which the inhibition is -9.38% (inactive). Under `COC(=O)C1=C(C)N(Cc2ccccc2C(F)(F)F)C(=NCc2ccc(OC)cc2)NC1c1cccc(C(F)(F)F)c1` (stereo not given) stands -0.5% (inactive); under `O=C(O)c1cccnc1Sc1ncnc2sc3c(c12)CCC3`, 8.49% (inactive). To `COC(=O)[C@]12C[C@H](CC(=O)NCCc3ccccc3OC)C(=O)N(Cc3ccccc3)C1=C[C@H](C(C)C)O[C@@H]2C1CC1` belongs -3.14% (inactive); to `CCc1c(-c2ccccc2OC)ncn1CCc1ccccc1OC`, 8.29% (inactive); to `CCc1ccc(C2=CC(=O)CC(C)(C)C2=O)cc1`, -7.16% (inactive). To `O=C1Nc2ccccc2C1=NN=Cc1ccco1` belongs 1.27% (inactive).

Turning to `COC(=O)c1ccc(NC(=O)C(C)N2C(=O)c3ccccc3C2=O)cc1` (stereo not given), the inhibition was 2.27% (inactive). Regarding `Fc1ccc(-c2ccc(-c3nn4c(-c5ccco5)nnc4s3)o2)cc1`, the inhibition was -2.12% (inactive). As to `CC(=O)C1=C(C)N(Cc2ccccc2)C(=S)NC1c1cccc(Br)c1` (stereo not given), the inhibition is -2.66% (inactive). In the case of `Clc1cccc2c1C1CC2CCN1Cc1ccccc1` (stereo not given), the inhibition is -8.11% (inactive). To `O=C(NCc1ccccc1)[C@H]1CCCN1C(=O)[C@H]1CCCN1C(=O)c1cc(F)cc(F)c1` belongs 5.35% (inactive); to `COC(=O)Cc1nnn2c1[C@H](C)[C@@H](OC)c1cc(Br)ccc1-2`, 8.77% (inactive); to `C#CCN([C@@H](C)C(=O)OCC)S(=O)(=O)c1ccc(Br)cc1F`, 3.17% (inactive).

Take `COC(=O)Nc1nc2ccc(C(=O)C3CC3)cc2[nH]1`: the inhibition was 3.58% (inactive).

`Nc1[nH]c(C(=O)c2ccccc2)c(-c2ccc(Cl)cc2Cl)c1C(=O)c1ccccc1`: the inhibition is 1.42% (inactive). As for `O=C1C(Cl)=C(Oc2ccccc2)C(=O)c2ccccc21`, the inhibition was -0.42% (inactive). Turning to `Nc1ncnc2c1ncn2[C@@H]1O[C@H](C(=O)N[C@@H](CCc2ccccc2)C(=O)N2CCCN(Cc3cccs3)CC2)[C@@H](O)[C@H]1O`, the inhibition is -0.42% (inactive). Under `O=C(Nc1c(Cl)c(C2CC2)nn1-c1ccccc1)C(Cl)(Cl)Cl` stands 6.91% (inactive). To `COc1cc(Nc2nc3ccc(Cl)cc3n3cnnc23)cc(OC)c1OC` belongs -7.78% (inactive); to `COc1ccc(CCNC(=O)c2ccc3c(c2)NC(=O)C(N2CCOCC2)S3)cc1OC` (stereo not given), -5.91% (inactive).

In general, inhibition refers to the relative decrease from the control value, in per cent.
